Inconclusive results are not listed. The source made the active and inactive calls. Calls follow the shape of the dose curve; as a rule, active = well fitted curve in the direction sought with a large enough effect; inconclusive = small, poorly fitted or top-dose-only effect, or another doubt; inactive = no such curve, though single readings can be large; an effect the other way counts as inactive or inconclusive.
Experiments:
[1] = system: CRL-7250; assay: Cytotoxic Profiling of Annotated Libraries Using Quantitative High-Throughput Screening (AID 1296008); settings: Five cell lines viability, CellTiter-Glo ATP luminescence, 48-72 h; max response: hits give low values; also: nearly all actives have a fitted effect of over 60% in size; as to max response: % is scaled to controls: 0 for no effect and ±100 for the full control effect
Method in brief: (§1)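 Compounds were pin-transferred onto cells and incubated 48 or 72 hr at 37 degree Celsius, 95% humidity. CellTiter-Glo was added, plates sat 10 min at room temperature, then ATP-coupled luminescence was imaged as the viability read-out.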

[2] = system: HEK293; assay: as above; settings: Five cell lines viability, CellTiter-Glo ATP luminescence, 48-72 h; max response: hits give low values
Method in brief: as §1

[3] = system: HaCat; assay: as above; settings: Five cell lines viability, CellTiter-Glo ATP luminescence, 48-72 h; max response: hits give low values
Method in brief: as §1

[4] = system: KB-3-1; assay: as above; settings: Five cell lines viability, CellTiter-Glo ATP luminescence, 48-72 h; max response: hits give low values
Method in brief: as §1

[5] = system: NIH3T3; assay: as above; settings: Five cell lines viability, CellTiter-Glo ATP luminescence, 48-72 h; max response: hits give low values
Method in brief: as §1

[6] = system: HEK293T; assay: qHTS assay to identify novel small-molecules to repurpose for Merkel cell carcinoma treatment (AID 1296009); settings: MCC and control cell lines, CellTiter-Glo viability, 72 h; series mostly up to 44.8 µM; also: nearly all actives have a fitted effect of over 60% in size
Method in brief: (§2)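 Luminescence from CellTiter-Glo, read 10 min after addition at room temperature, reported viability following a 72 hr, 37 degree celsius treatment with NPC or MIPE compounds in titration; values normalized to plate controls.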

[7] = system: C33A; assay: Primary qHTS to identify gynecologic anti-cancer compounds using libraries of approved drugs and bioactive compounds (AID 1345084); settings: Gynecologic cancer cell panel viability, ATPlite luminescence, 48 h; series mostly up to 57.5 µM; also: % is scaled to controls: 0 for no effect and ±100 for the full control effect; nearly all actives have a fitted effect of over 55% in size
Method in brief: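 Cytotoxicity screen measuring ATP content by luciferase luminescence. Each compound is applied at five concentrations for 48 h at 37 C with 5% CO2.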

[8] = system: NIH3T3; assay: qHTS assay to identify novel small-molecules to repurpose for Merkel cell carcinoma treatment (AID 1296009); settings: MCC and control cell lines, CellTiter-Glo viability, 72 h; at 44.8 µM (top of the series) unless noted; also: nearly all actives have a fitted effect of over 60% in size
Method in brief: as §2

C[C@@H]1C(=O)O[C@H]2CC34[C@H]5C[C@@H](C(C)(C)C)C36[C@@H](OC(=O)[C@@H]6O)O[C@@]4(C(=O)O5)[C@]21O (stereo partly drawn)
inactive: max response [1] 3.21% | outcome [2] | max response [3] -17.8% | max response [4] -3.91% | max response [5] 1.08% | Potency [6] | Potency [7]

CC(=O)O[C@@H]1[C@@H](OC(=O)/C=C/c2ccccc2)[C@H](C)O[C@@H](O[C@H]2[C@@H]3C=CO[C@@H](O[C@@H]4O[C@H](CO)[C@@H](O)[C@H](O)[C@H]4O)[C@@H]3[C@@]3(CO)O[C@@H]23)[C@@H]1OC(C)=O
inactive: max response [1] -9.67% | outcome [2] | max response [3] -6.34% | max response [4] 5.32% | outcome [5] | Potency [6] | outcome [8] inactive [at 17.4 µM] | Potency [7]

C=CC(C)(O)CO[C@@H]1O[C@H](CO)[C@@H](O)[C@H](O)[C@H]1O (stereo partly drawn)
inactive: max response [1] -1.51% | outcome [2] | max response [3] -30.3% | max response [4] 1.27% | max response [5] -4.31% | Potency [6] | Potency [7]

COC(=O)CC1(O)C(=O)Nc2ccccc21 (stereo not drawn)
inactive: max response [1] 3.09% | outcome [2] | max response [3] -5.67% | outcome [4] | max response [5] 2.12% | Potency [6] | Potency [7]

COc1ccccc1-n1c(SCC(=O)Nc2nc3ccc(C)cc3s2)nc2c(c1=O)SCC2
inactive: max response [1] 2.47% | outcome [2] | max response [3] -3.57% | max response [4] 6.25% | max response [5] 3.32% | Potency [6] | Potency [7]

COc1c2c(c(C)c3c1C(=O)OC3)O[C@@]1(C)C[C@@H](O)[C@]34O[C@](OC)(CC[C@]3(C)[C@H]1C2)OC4(C)C
inactive: outcome [1] | outcome [2] | max response [3] -1.6% | outcome [4] | max response [5] 2.2% | Potency [6] | Potency [7]

C=C1CCC2C(OC(=O)C2(O)COC(C)=O)C2C(=C)C(O)CC12 (stereo not drawn)
inactive: max response [1] -7.9% | outcome [2] | max response [3] -8.75% | max response [4] 8.26% | max response [5] -5.53% | Potency [6] | Potency [7]

C[C@@H](OC(=O)/C=C/c1ccc(O)cc1)C1=C[C@]2(C=C[C@@H]3C(C(=O)O)=CO[C@@H](O[C@@H]4O[C@H](CO[C@@H]5O[C@H](CO)[C@@H](O)[C@H](O)[C@H]5O)[C@@H](O)[C@H](O)[C@H]4O)[C@@H]32)OC1=O
inactive: max response [1] 1.07% | outcome [2] | max response [3] 4.46% | max response [4] 4.2% | max response [5] 2.02% | Potency [6] | Potency [7]

COc1ccc(C)c2sc(NC(=O)c3ccncc3)nc12
inactive: outcome [1] | outcome [2] | max response [3] 4.45% | outcome [4] | max response [5] 2.46% | Potency [6] | Potency [7]

Cn1c(=O)cc(N2CCCC(N)C2)n(Cc2ccccc2C#N)c1=O (stereo not drawn)
inactive: max response [1] -7.54% | outcome [2] | max response [3] 0.732% | max response [4] 8.99% | outcome [5] | Potency [6] | Potency [7]

CC1(C)O[C@@]2(C)CC[C@@H]1C[C@@H]2OC1OC(CO)C(O)C(O)C1O (stereo partly drawn)
inactive: outcome [1] | outcome [2] | max response [3] -5.55% | outcome [4] | max response [5] -8.31% | Potency [6] | Potency [7]

CC(C)[C@@H](C)/C=C/[C@@H](C)[C@H]1CC[C@H]2C3=CC=C4C[C@@H](O)CC[C@]4(C)[C@H]3CC[C@]12C
inactive: max response [1] -9.59% | outcome [2] | max response [3] -1.06% | outcome [4] | max response [5] -4.11% | Potency [6] | Potency [7]

O=c1c2cccnc2n(-c2cccc([N+](=O)[O-])c2)c(=O)n1Cc1ccncc1
inactive: outcome [1] | outcome [2] | max response [3] -29.4% | outcome [4] | max response [5] -3.44% | Potency [6] | Potency [7]

COC(=O)[C@@]1(C)CC[C@]2(C(=O)O[C@@H]3O[C@H](CO)[C@@H](O)[C@H](O)[C@H]3O)CC[C@]3(C)C(=CCC4[C@@]5(C)CC[C@H](O[C@@H]6O[C@H](C(=O)O)[C@@H](O)[C@H](O)[C@H]6O)C(C)(C)C5CC[C@]43C)[C@@H]2C1 (stereo partly drawn)
inactive: max response [1] -18.2% | outcome [2] | max response [3] -2.02% | max response [4] -0.321% | max response [5] 2.66% | outcome [6] inactive [at 9.27 µM] | activity change, negative = cytotoxicity [7] -14.8% [at 11.6 µM]

COc1c(C)c(OCC=C(C)C)cc2c1C(=O)NC2=O
inactive: max response [1] -3.35% | outcome [2] | max response [3] -14.7% | outcome [4] | max response [5] -1.16% | Potency [6] | Potency [7]

Cc1c(CN(C)C(=O)/C=C/c2cnc3c(c2)CCC(=O)N3)oc2ccccc12
inactive: outcome [1] | outcome [2] | max response [3] 1.29% | max response [4] 9.61% | max response [5] -2.06% | Potency [6] | Potency [7]

— PubChem BioAssay (NCATS)
